# Test results taken from PubChem BioAssay (Tox21).
# Where “and” joins values, the source holds several entries; their conditions need not be identical. Equal entries are not always repeated. Inconclusive results are not listed. A call without a number means that no potency is given here. Calls of active or inactive are those of the source. The call rests on the fitted dose curve; in most records, active means well fitted cell-killing curve with a large enough effect in the repeat runs; inconclusive means weak or mixed curves, or effect the other way; inactive means no such curve, though single readings can be large or run the other way.
# Experiment: qHTS assay for identifying genotoxic compounds that show differential cytotoxicity against isogenic chicken DT40 cell lines with known DNA damage response pathways - wild type cell line (AID 743012); further: nearly all actives have a fitted effect of over 60% in size
# Conditions: DT40 wild type chicken cells viability, CellTiter-Glo, 40 h; series mostly up to 68.4 µM
# Text: U.S. Tox21 Program National Center for Advancing Translational Sciences [NCATS] NIH Chemical Genomics Center [NCGC] U.S. Environmental Protection Agency [EPA] National Institutes of Environmental Health Sciences [NIEHS] National Toxicology Program [NTP] U.S. Food and Drug Administration [FDA] Tox21 Assay Overview: DNA repair pathways play a critical role in cellular homeostasis by repairing DNA damage induced by endogenous processes and xenobiotics. Isogenic chicken DT40 cell lines deficient in different DNA repair pathways can be used to identify genotoxic compounds and aid in characterizing the nature of the DNA damage induced. Two DNA repair-deficient cell lines with disrupted genes, Rad54/Ku70 or Rev3, were used to screen the Tox21 10K compound library. Possible genotoxicity was based on the presence of a significant increase in cytotoxicity in one or more of the DNA repair-deficient cell lines compared to that observed in the parental DNA repair-proficient cell line. CellTiter Glo viability assay (Promega, Madison, WI) was used to measure cell viability in these cells after compound treatment. This assay includes the data from the wild type cell line.
# Tox21 Assay Protocol Summary: 300 DT40 wild type cells in 5 uL/well were dispensed into white, solid-bottom 1536-well plates using a Multidrop Combi (ThermoFisher Scientific, Waltham, MA) dispenser. After the assay plates were incubated at 37 C/5% CO2 for approximately 0.5 hour, 23 nL of compounds dissolved in DMSO, positive controls or DMSO only was transferred into the assay plate by a pintool work station (Kalypsys, San Diego, CA). The assay plates were incubated at 37 C/5% CO2 for 40 hours. After 5 uL per well of CellTiter-Glo reagent was added into each well of the assay plates, the plates were incubated for 30 min at room temperature and the luminescence intensity of the plates was measured using a ViewLux (PerkinElmer, Shelton, CT) plate reader.
# Potency means the concentration at half of the fitted maximal effect.
row,Structure (SMILES),Potency
1,CCN(CC)CCN1C(=O)CN=C(c2ccccc2F)c2cc(Cl)ccc21,6.68 µM (active)
2,O=S1OCC2C(CO1)C1(Cl)C(Cl)=C(Cl)C2(Cl)C1(Cl)Cl (stereo not given),54.5 µM (active) and 24.3 µM (active)
3,ClC1=C(Cl)[C@]2(Cl)[C@H]3[C@H]([C@@H]4C=C[C@H]3C4)[C@@]1(Cl)C2(Cl)Cl,inactive
4,CNC(=O)/C=C(\C)OP(=O)(OC)OC,inactive
5,CCOC(=O)CCN(SN(C)C(=O)Oc1cccc2c1OC(C)(C)C2)C(C)C,17.2 µM (active)
6,Oc1cccc(Cl)c1Cl,inactive
7,CCO/N=C(\CC)C1=C(O)CC(c2c(C)cc(C)cc2C)CC1=O (stereo not given),48.5 µM (active)
8,COP(=O)(OC)O/C(=C\Cl)c1cc(Cl)c(Cl)cc1Cl,17.2 µM (active)
9,CN1CCc2cc3c(cc2C1O)OCO3 (stereo not given),inactive
10,[Cl][Hg][c]1ccccc1,0.122 µM (active)
11,CCCCCCCc1ccc(O)cc1,21.7 µM (active)
12,CCC1COC(Cn2cncn2)(c2ccc(Cl)cc2Cl)O1 (stereo not given),15.4 µM (active)
13,[O]=[Cr][O][Cr]=[O],inactive
14,CCCCCCC[CH2][Sn]([Cl])([Cl])[CH2]CCCCCCC,inactive
15,Cc1ccc(C)c2ccccc12,inactive
16,CC(C)c1c(CN(C)C(C)Cc2ccccc2)n(C)n(-c2ccccc2)c1=O (stereo not given),6.39 µM (active)
17,CCN1CCC2(CC1)COc1cc3c(cc12)N(C(=O)c1ccc(-c2ccc(-c4nnc(C)o4)cc2C)cc1)CC3,1.26 µM (active)
18,CC(C)[C@@H](Nc1ccc(C(F)(F)F)cc1Cl)C(=O)OC(C#N)c1cccc(Oc2ccccc2)c1 (stereo not given in full),inactive
19,O=S1(=O)OCC2C(CO1)C1(Cl)C(Cl)=C(Cl)C2(Cl)C1(Cl)Cl (stereo not given),24.3 µM (active)
20,CC(=O)[O-].CC(=O)[O-].O.O.[Zn+2],inactive

row,Structure (SMILES),Potency
1,CCCN,inactive
2,N#Cc1c[nH]cc1-c1cccc2c1OC(F)(F)O2,13.7 µM (active)
3,Nc1nc(N)c(N)c(N)n1,inactive
4,CC(C)=CC1C(C(=O)OC(C#N)c2cccc(Oc3ccccc3)c2)C1(C)C (stereo not given),inactive
5,Oc1ccc2[nH]cc(CCCCN3CC=C(c4ccccc4)CC3)c2c1,5.96 µM (active)
6,COc1ccc2c3c1O[C@H]1[C@H](O)CC[C@H]4[C@@H](C2)N(C)CC[C@@]341,inactive
7,Cc1cc(C2CC2)nc(Nc2ccccc2)n1,24.3 µM (active)
8,O=C(NC(=O)c1ccccc1Cl)Nc1ccc(OC(F)(F)F)cc1,inactive
9,CC(=O)O.CC(=O)O.CC(=O)O.CC(=O)O.CC(=O)O.CC(=O)O.CC(=O)O.O.O.[Cr].[Cr].[Cr],inactive
10,CCNc1nc(NC(C)C(C)C)nc(SC)n1 (stereo not given),38.6 µM (active)
11,CC(Cc1ccc2c(c1)OCO2)NO (stereo not given),inactive
12,O=c1[nH]c(Cl)c(Cl)cc1Cl,inactive
13,O=[N+]([O-])c1ccccc1-c1ccccc1,inactive
14,CCCCCON=O,inactive
15,CN=C=O,inactive
16,CN1C(=O)[C@@H](NC(=O)c2cc3ccccc3[nH]2)N=C(c2ccccc2)c2ccccc21,10.6 µM (active)
17,C=CC(=C)C,27.3 µM (active)
18,CCCC[N+]1(C)CCCC1 (tested in a mixture with another compound),inactive
19,CC[C@]1(O)CC[C@H]2[C@@H]3CCC4=CCCC[C@@H]4[C@H]3CC[C@@]21C,8.41 µM (active)
20,CC(C)=CCN1CC[C@@]2(C)c3cc(O)ccc3C[C@@H]1[C@@H]2C,19 µM (active)
